Experimental findings from PubChem BioAssay (EPA / NIEHS) are described below.

Values joined by “and” are separate entries in the source; they are usually repeats but may differ in a detail not shown here. Identical values can stand only once. Inconclusive results are not listed. Active and inactive are the calls of the source. Rule for the calls: active = hit-call score of the fitted dose curve at least 0.9, where 1 is the maximum; inconclusive = response in the unintended direction; inactive = score below 0.9.

The target of assay [1] is Estrogen receptor beta (Homo sapiens) (UniProt Q92731). Briefly: ATG_hERb_XSP1: Attagene TRANS-FACTORIAL Multi-Species (XSP1) HepG2 Assay for human Estrogen Receptor (ESR2) (AID 2283788). The gist of the method:
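Transient MRTU transfection of HepG2; ERβ–GAL4 TRANS format; 24 h dosing; 3 nM 6α-fluorotestosterone co-added; RNA → RT-PCR → 6-FAM primer extension → CE; activity vs DMSO.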

Assay [2] in a line: ATG_M_06_XSP1: Attagene TRANS-FACTORIAL Multi-Species (XSP1) HepG2 Assay for M06 Transcription Factor (Internal Marker) (AID 2283790). The gist of the method: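 This background-control readout tracks M06 reporter mRNA, measured by RT-PCR and capillary electrophoresis. HepG2 cells transiently carrying the GAL4-UAS reporter panel were dosed for 24 h with 3 nM 6-alpha-fluorotestosterone added for partial AR stimulation; increases were scored relative to DMSO.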

Assay [3] in a line: ATG_M_61_XSP1: Attagene TRANS-FACTORIAL Multi-Species (XSP1) HepG2 Assay for M61 Transcription Factor (Internal Marker) (AID 2283797). The gist of the method:
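Background-control readout: reporter transcripts measured by RT-PCR and capillary electrophoresis 24 h after dosing transiently transfected HepG2 multi-reporter cells, with 3 nM 6-alpha-fluorotestosterone present. Fitted in the positive direction relative to DMSO.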

Assay [4] in a line: ATG_M_19_XSP1: Attagene TRANS-FACTORIAL Multi-Species (XSP1) HepG2 Assay for M19 Transcription Factor (Internal Marker) (AID 2283798). The gist of the method:
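Readout is reporter mRNA induction quantified via RT-PCR, 6-FAM labeling, HpaI digestion and capillary electrophoresis, fitted in the positive direction versus DMSO baseline. Transfected HepG2 cells exposed 24 h, medium including 3 nM 6-alpha-fluorotestosterone.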

Assay [5] can be described thus: ATG_M_32_XSP1: Attagene TRANS-FACTORIAL Multi-Species (XSP1) HepG2 Assay for M32 Transcription Factor (Internal Marker) (AID 2283799). The gist of the method:
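Reporter transcripts from the M32 internal-control unit measured by RT-PCR, FAM labelling, HpaI digestion and capillary electrophoresis after 24 h compound exposure of transfected HepG2, 3 nM 6-alpha-fluorotestosterone included; DMSO baseline, positive-direction fit.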

In assay [6] the target is Peroxisome proliferator-activated receptor gamma (Homo sapiens) (UniProt P37231). The assay can be described thus: ATG_hPPARg_XSP1: Attagene TRANS-FACTORIAL Multi-Species (XSP1) HepG2 Assay for human Peroxisome Proliferator-activated Receptor gamma (PPARg) (AID 2283800). The gist of the method: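 Reporter mRNA induction, measured by RT-PCR with capillary electrophoresis 24 h after dosing, scored as gain over DMSO. Transfected HepG2 cells express exogenous NR-Gal4 chimeras driving GAL4-UAS reporters; medium includes 3 nM 6-alpha-fluorotestosterone.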
Sequence of Peroxisome proliferator-activated receptor gamma (Homo sapiens) (P37231 whole entry, looked up, the tested form may be a part): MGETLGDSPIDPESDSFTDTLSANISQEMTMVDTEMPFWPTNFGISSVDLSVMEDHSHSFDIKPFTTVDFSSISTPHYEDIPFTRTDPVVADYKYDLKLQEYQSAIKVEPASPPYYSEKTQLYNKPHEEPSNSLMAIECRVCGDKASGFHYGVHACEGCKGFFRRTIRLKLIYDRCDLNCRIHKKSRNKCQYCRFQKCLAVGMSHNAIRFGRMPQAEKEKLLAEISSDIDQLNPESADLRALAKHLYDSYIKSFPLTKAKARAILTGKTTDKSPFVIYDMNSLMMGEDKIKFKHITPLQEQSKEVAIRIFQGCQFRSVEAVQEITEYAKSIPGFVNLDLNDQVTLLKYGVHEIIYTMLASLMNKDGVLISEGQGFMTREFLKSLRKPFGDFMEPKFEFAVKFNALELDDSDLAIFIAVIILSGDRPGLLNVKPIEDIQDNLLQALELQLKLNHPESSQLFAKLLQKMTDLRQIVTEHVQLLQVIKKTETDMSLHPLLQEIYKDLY

Assay [7] concerns the target mouse Peroxisome Proliferator-activated Receptor gamma (PPARg), Pparg (gene 19016) (UniProt P37238). Briefly: ATG_mPPARg_XSP1: Attagene TRANS-FACTORIAL Multi-Species (XSP1) HepG2 Assay for mouse Peroxisome Proliferator-activated Receptor gamma (PPARg) (AID 2283802). The gist of the method: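 Readout is reporter mRNA induction, measured by RT-PCR with 6-FAM labelling, HpaI digestion and capillary electrophoresis, 24 h post-dose relative to DMSO. Transient multi-reporter transfection of human HepG2 with mouse PPARg–GAL4 fusion; 3 nM 6-alpha-fluorotestosterone included.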

The target of assay [8] is Nuclear receptor subfamily 1 group I member 2 (Mus musculus) (UniProt O54915). Briefly: ATG_mPXR_XSP1: Attagene TRANS-FACTORIAL Multi-Species (XSP1) HepG2 Assay for mouse Pregnane X Receptor (PXR) (AID 2283803). The gist of the method: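 Transiently transfected HepG2 cells expressing a receptor-Gal4 chimera drive a GAL4-UAS reporter; 3 nM 6-alpha-fluorotestosterone included. Reporter mRNA read 24 h post-dose by RT-PCR and capillary electrophoresis; gain of signal relative to DMSO.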
Sequence of Nuclear receptor subfamily 1 group I member 2 (Mus musculus) (O54915 whole entry, looked up, the tested form may be a part): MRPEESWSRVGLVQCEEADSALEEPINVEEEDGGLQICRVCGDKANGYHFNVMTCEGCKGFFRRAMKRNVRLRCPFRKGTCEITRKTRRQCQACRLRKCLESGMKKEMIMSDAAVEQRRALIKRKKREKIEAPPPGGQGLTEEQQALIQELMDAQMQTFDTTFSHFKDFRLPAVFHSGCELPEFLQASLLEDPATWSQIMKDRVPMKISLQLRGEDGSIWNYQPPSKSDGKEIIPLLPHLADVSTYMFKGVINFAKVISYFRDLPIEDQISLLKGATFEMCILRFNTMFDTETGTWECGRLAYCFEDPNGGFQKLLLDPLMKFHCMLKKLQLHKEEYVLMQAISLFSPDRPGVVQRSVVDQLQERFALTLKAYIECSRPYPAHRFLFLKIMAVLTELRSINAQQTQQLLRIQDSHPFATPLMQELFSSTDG

Assay [9] has as its system turtle Thyroid Hormone Receptor, alpha (TRa), gene 101949057. Briefly: ATG_trTRa_XSP1: Attagene TRANS-FACTORIAL Multi-Species (XSP1) HepG2 Assay for turtle Thyroid Hormone Receptor, alpha (TRa) (AID 2283806). The gist of the method:
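After 24 h chemical exposure, reporter transcripts were measured by RT-PCR with fluorescent primer extension, HpaI digestion and capillary electrophoresis. Cells were transiently transfected HepG2 expressing exogenous NR-Gal4 chimeras; medium contained 3 nM 6-alpha-fluorotestosterone; fitted upward relative to DMSO.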

Assay [10] addresses zebrafish Thyroid Hormone Receptor alpha (TRa), thraa (gene 30670) (UniProt Q98867). Briefly: ATG_zfTRa_XSP1: Attagene TRANS-FACTORIAL Multi-Species (XSP1) HepG2 Assay for zebrafish Thyroid Hormone Receptor alpha (TRa) (AID 2283807). The gist of the method: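 Reporter transcripts driven by a chimeric zebrafish TRa–Gal4 protein were measured by RT-PCR with fluorescent labelling and capillary electrophoresis. These came from transiently transfected HepG2 cells after 24 h chemical exposure, with 3 nM 6-alpha-fluorotestosterone added; baseline was DMSO.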

Assay [11] concerns the target zebrafish Thyroid Hormone Receptor beta (TRb), thrb (gene 30607) (UniProt Q9PVE4). The assay can be described thus: ATG_zfTRb_XSP1: Attagene TRANS-FACTORIAL Multi-Species (XSP1) HepG2 Assay for zebrafish Thyroid Hormone Receptor beta (TRb) (AID 2283809). The gist of the method: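 HepG2 cells transiently transfected with multiplexed GAL4-UAS reporter units expressing chimeric zebrafish TRb–Gal4. Dosed 24 h with 3 nM 6-alpha-fluorotestosterone present; reporter mRNA measured by RT-PCR, HpaI digestion and capillary electrophoresis; gain of signal versus DMSO.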

Assay [12] can be described thus: ATG_M_06_XSP2: Attagene TRANS-FACTORIAL Multi-Species (XSP2) HepG2 Assay for M06 Transcription Factor (Internal Marker) (AID 2283811).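 Note: hits are increases in signal above the DMSO baseline.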 The gist of the method: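 Readout: fluorescent reporter-mRNA peaks by capillary electrophoresis after RT-PCR and HpaI digest, scored upward relative to DMSO. Transfected HepG2, 24 h chemical exposure, with 3 nM 6-alpha-fluorotestosterone and 1.5 nM norgestrel added.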

The subject of assay [13] is turtle Estrogen Receptor (ERa), gene 101933533. The assay can be described thus: ATG_trERa_XSP2: Attagene TRANS-FACTORIAL Multi-Species (XSP2) HepG2 Assay for turtle Estrogen Receptor (ERa) (AID 2283812).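 Note: actives raise reporter signal above DMSO so AC50 reflects agonist activity.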 The gist of the method:
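Readout is reporter mRNA quantified by RT-PCR with capillary electrophoresis after 24 h compound exposure, increase relative to DMSO. Uses transiently transfected human HepG2 liver cells carrying a chimeric turtle ERa-Gal4 receptor driving GAL4-UAS reporters.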

The target of assay [14] is Estrogen receptor beta (Homo sapiens) (UniProt Q92731). The assay can be described thus: ATG_hERb_XSP2: Attagene TRANS-FACTORIAL Multi-Species (XSP2) HepG2 Assay for human Estrogen Receptor (ERb) (AID 2283813).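 Note: actives raise reporter mRNA above DMSO so AC50 reflects agonist induction.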 The gist of the method: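 Transient TRANS reporter system in HepG2: after 24 h of chemical, RNA is reverse-transcribed, reporter cDNA amplified, FAM-labelled and sized by capillary electrophoresis. Induction of the human ERb-Gal4 reporter is measured relative to DMSO.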
Sequence of Estrogen receptor beta (Homo sapiens) (Q92731 whole entry, looked up, the tested form may be a part): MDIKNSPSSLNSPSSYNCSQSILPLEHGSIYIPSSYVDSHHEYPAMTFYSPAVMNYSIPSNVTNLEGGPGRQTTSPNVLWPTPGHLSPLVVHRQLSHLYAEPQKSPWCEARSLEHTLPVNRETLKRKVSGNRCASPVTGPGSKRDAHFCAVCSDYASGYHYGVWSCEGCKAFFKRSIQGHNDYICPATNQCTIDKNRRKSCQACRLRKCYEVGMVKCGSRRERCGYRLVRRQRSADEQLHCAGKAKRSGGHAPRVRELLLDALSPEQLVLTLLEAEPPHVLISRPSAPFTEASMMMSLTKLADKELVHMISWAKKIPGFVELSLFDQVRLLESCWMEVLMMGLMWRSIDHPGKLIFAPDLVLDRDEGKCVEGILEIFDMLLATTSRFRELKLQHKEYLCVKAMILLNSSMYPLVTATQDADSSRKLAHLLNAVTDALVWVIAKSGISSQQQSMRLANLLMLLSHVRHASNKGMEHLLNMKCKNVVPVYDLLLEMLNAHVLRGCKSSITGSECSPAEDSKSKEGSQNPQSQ

Assay [15] concerns the target GAL4 Transcription Factor (Internal Marker), GAL4 (gene 855828) (UniProt P04386). The assay can be described thus: ATG_GAL4_XSP2: Attagene TRANS-FACTORIAL Multi-Species (XSP2) HepG2 Assay for GAL4 Transcription Factor (Internal Marker) (AID 2283814).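 Note: GAL4 reporter mRNA background control in MRTU transfected cells not a receptor target.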 The gist of the method: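 Background-control readout: gain-of-signal fitted against DMSO. After 24 h exposure of transfected HepG2 (MRTU, GAL4-UAS reporters; 3 nM 6-alpha-fluorotestosterone, 1.5 nM norgestrel present), transcripts quantified by RT-PCR and capillary electrophoresis fluorescence.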

Another assay deals with AR (gene 367) (UniProt P10275). Briefly: ACEA_AR_antagonist_80hr: ACEA Biosciences xCELLigence Real-Time Cell Analysis on Androgen Receptor Antagonism for Proliferation (AID 2283787).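 Note: 22Rv1 human prostate cancer cells with growth followed by electrical impedance; hits lower the impedance growth signal relative to DMSO.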 The gist of the method: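 Measures real-time proliferation of 22Rv1 prostate cancer cells by electrode impedance at 80 hours after dosing. Test articles ran at eight concentrations (1:4 steps, top 100 uM final) in biological duplicate.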
Sequence of AR (gene 367) (P10275 whole entry, looked up): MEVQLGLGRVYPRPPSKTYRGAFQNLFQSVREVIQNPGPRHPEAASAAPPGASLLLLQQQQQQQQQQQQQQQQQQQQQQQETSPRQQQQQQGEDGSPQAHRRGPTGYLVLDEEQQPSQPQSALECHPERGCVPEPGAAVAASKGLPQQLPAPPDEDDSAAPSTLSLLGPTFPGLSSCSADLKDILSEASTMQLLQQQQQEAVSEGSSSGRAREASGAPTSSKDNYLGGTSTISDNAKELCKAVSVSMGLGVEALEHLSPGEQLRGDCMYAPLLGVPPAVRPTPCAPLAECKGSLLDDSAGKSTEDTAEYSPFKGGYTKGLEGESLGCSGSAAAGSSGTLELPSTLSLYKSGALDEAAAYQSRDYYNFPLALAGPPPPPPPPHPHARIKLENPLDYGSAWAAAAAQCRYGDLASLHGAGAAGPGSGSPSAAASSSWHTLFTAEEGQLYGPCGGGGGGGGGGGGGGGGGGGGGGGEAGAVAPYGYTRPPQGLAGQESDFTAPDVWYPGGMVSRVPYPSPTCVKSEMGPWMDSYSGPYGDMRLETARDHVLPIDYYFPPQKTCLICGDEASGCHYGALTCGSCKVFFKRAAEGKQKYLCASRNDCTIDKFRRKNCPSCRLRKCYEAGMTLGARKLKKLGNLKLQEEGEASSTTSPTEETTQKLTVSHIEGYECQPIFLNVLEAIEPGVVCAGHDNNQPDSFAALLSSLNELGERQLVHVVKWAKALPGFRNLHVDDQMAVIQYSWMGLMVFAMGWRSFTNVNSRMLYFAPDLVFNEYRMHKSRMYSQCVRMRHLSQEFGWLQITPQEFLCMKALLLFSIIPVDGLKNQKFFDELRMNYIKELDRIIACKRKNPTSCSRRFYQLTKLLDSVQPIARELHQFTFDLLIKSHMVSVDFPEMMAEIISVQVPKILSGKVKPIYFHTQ

The target of assay [16] is GAL4 Transcription Factor (Internal Marker), GAL4 (gene 855828) (UniProt P04386). The assay can be described thus: ATG_GAL4_XSP1: Attagene TRANS-FACTORIAL Multi-Species (XSP1) HepG2 Assay for GAL4 Transcription Factor (Internal Marker) (AID 2283789). The gist of the method:
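This background-control endpoint measures GAL4-driven reporter mRNA via RT-PCR and capillary electrophoresis of labelled fragments. Transiently transfected HepG2 cells were treated 24 h, with 3 nM 6-alpha-fluorotestosterone included, and gain-of-signal was fitted against DMSO.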

Assay [17] deals with zebrafish Peroxisome Proliferator-activated Receptor gamma (PPARg), gene 557037. The assay can be described thus: ATG_zfPPARg_XSP1: Attagene TRANS-FACTORIAL Multi-Species (XSP1) HepG2 Assay for zebrafish Peroxisome Proliferator-activated Receptor gamma (PPARg) (AID 2283801). The gist of the method:
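Trans-activation readout of chimeric zebrafish PPARg–GAL4 in transiently transfected human HepG2 cells, 24 h chemical exposure (medium includes 3 nM 6-alpha-fluorotestosterone). Reporter transcripts measured by RT-PCR and capillary electrophoresis, fitted as gain over DMSO.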

The target of assay [18] is human Thyroid hormone Receptor beta (TRb), THRB (gene 7068) (UniProt P10828). Briefly: ATG_hTRb_XSP1: Attagene TRANS-FACTORIAL Multi-Species (XSP1) HepG2 Assay for human Thyroid hormone Receptor beta (TRb) (AID 2283808). The gist of the method: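 Readout is reporter mRNA induction measured by RT-PCR, fluorescent labelling and capillary electrophoresis, fitted upward relative to DMSO. Transiently transfected human HepG2 cells expressing NR-Gal4 chimeras were dosed for 24 h, medium containing 3 nM 6-alpha-fluorotestosterone.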

A short description of assay [19]: ATG_XTT_Cytotoxicity_XSP1: Cytotoxicity Assessment in the Attagene TRANS-FACTORIAL Multi-Species (XSP1) HepG2 Assay (AID 2283810). The gist of the method: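 XTT viability readout taken at 24 hours post-dosing in HepG2 liver cells co-treated with 3 nM 6-alpha-fluorotestosterone. Signal loss relative to DMSO controls reflects cytotoxicity.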

Sequence of GAL4 Transcription Factor (Internal Marker), GAL4 (gene 855828) (P04386 whole entry, looked up, the tested form may be a part): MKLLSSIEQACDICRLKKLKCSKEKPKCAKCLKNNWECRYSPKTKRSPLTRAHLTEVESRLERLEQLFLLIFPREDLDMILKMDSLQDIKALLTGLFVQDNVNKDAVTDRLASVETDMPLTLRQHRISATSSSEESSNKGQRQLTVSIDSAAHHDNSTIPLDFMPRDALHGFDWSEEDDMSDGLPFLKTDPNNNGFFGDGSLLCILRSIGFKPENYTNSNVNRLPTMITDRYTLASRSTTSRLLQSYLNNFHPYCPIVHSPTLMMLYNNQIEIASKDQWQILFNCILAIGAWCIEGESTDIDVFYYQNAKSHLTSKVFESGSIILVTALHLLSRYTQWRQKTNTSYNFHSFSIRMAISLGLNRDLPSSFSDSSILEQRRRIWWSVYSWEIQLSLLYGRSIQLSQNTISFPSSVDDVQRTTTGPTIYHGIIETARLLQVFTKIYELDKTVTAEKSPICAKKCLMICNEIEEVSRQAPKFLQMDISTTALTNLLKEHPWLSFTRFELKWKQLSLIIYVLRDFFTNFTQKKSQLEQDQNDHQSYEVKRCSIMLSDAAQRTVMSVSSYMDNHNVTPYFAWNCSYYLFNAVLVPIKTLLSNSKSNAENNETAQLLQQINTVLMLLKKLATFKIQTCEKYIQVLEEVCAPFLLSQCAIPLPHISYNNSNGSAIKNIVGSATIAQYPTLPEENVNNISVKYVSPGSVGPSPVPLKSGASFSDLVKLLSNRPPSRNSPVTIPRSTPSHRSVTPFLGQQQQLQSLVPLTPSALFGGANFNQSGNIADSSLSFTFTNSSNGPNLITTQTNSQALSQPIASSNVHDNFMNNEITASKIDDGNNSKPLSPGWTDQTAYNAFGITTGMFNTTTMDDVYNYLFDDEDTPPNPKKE
Sequence of mouse Peroxisome Proliferator-activated Receptor gamma (PPARg), Pparg (gene 19016) (P37238 whole entry, looked up, the tested form may be a part): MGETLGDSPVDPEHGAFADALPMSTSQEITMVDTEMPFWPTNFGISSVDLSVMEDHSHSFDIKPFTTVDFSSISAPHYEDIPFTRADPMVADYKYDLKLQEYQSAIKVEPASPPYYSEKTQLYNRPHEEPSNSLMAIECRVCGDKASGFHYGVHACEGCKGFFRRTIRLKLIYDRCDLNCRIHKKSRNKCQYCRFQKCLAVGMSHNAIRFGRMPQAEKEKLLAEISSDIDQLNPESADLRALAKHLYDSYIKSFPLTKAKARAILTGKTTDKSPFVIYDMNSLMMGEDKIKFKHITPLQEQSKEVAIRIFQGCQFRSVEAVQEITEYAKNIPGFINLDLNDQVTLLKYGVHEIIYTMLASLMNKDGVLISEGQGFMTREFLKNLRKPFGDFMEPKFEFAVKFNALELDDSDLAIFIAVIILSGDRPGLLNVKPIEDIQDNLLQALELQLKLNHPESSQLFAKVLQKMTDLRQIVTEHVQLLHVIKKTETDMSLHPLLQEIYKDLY
Sequence of zebrafish Thyroid Hormone Receptor alpha (TRa), thraa (gene 30670) (Q98867 whole entry, looked up, the tested form may be a part): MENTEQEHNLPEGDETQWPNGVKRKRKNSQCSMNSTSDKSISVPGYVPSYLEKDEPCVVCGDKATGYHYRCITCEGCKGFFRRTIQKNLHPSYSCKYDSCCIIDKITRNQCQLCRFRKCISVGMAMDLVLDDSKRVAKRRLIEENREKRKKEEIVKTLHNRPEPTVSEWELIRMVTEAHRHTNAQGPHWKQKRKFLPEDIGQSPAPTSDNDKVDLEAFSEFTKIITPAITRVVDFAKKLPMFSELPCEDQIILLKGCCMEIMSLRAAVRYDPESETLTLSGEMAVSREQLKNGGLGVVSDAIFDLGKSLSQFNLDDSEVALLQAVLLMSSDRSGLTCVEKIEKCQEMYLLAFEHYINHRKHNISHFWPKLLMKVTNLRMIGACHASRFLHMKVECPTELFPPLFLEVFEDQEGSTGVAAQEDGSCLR
Sequence of zebrafish Thyroid Hormone Receptor beta (TRb), thrb (gene 30607) (Q9PVE4 whole entry, looked up, the tested form may be a part): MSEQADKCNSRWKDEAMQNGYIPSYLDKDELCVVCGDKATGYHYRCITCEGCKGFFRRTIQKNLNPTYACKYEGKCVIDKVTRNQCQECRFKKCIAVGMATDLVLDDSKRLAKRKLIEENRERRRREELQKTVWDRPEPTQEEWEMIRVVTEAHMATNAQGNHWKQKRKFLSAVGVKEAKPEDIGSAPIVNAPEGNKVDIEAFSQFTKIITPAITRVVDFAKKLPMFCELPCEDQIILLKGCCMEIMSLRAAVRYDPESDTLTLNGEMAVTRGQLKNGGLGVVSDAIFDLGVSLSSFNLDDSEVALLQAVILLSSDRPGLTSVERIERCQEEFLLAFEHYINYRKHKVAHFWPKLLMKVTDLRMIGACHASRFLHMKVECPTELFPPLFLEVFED

On to `CCOP(=S)(OCC)Oc1ccc2c(C)c(Cl)c(=O)oc2c1`, for which the result in assay [1], in assay [2], in assay [3], in [4], in assay [5] and in assay [9] was inactive. Also, the outcome in assay [10], in assay [11], in [12], in assay [13], in assay [14] and in [15] was inactive. The AC50 was 11.4 µM (active) in assay [6], 26.7 µM (active) in [7] and 0.214 µM (active) in assay [8].
As for `CCCSP(=O)(OCC)SCCC`, the AC50 with AR (gene 367) is 34 µM (active).
With `CCOP(=O)(NC(C)C)Oc1ccc(SC)c(C)c1` (stereo unspecified), the AC50 was 40.5 µM (active) in the assay with AR (gene 367); 100 µM (active) and 52.6 µM (active) in assay [13]. For the same compound, the call in assay [12], in assay [14] and in [15] was inactive.
For the compound `N#CSCSC#N`, in the assay with AR (gene 367), the AC50 is 11.7 µM (active).
Turning to `CCC(=O)Nc1ccc(Cl)c(Cl)c1`, in the assay with AR (gene 367), the AC50 was 20 µM (active). For the same compound, the call in assay [12] and in [13] was inactive.
`CCC(CC)Nc1c([N+](=O)[O-])cc(C)c(C)c1[N+](=O)[O-]`: the outcome in [12] and in assay [14] was inactive. In addition, the half-maximal activity concentration (AC50) in assay [13] is 2.52 µM (active) and 1.7 µM (active).
Regarding `CCCCOC(=O)c1ccccc1C(=O)O`, the compound was called inactive in the assay with AR (gene 367).
Turning to `Nc1c(Cl)cc([N+](=O)[O-])cc1Cl`, the AC50 with AR (gene 367) was 50 µM (active). Further, the outcome in assay [13], in assay [14] and in assay [15] was inactive.
As for `CCCOCC(=Nc1ccc(Cl)cc1C(F)(F)F)n1ccnc1`, the outcome in assay [16], in [4], in assay [5], in [17], in [9] and in [10] was inactive. Also, the call in assay [18], in assay [11], in assay [12] and in [14] was inactive. The AC50 in assay [6] is 0.985 µM (active); in assay [7], 0.674 µM (active); in assay [8], 0.201 µM (active); in [19] it was 100 µM (active).
As for `COc1ccc(C(=CC(=O)N2CCOCC2)c2ccc(Cl)cc2)cc1OC`, the concentration at half-maximal activity (AC50) with AR (gene 367) was 15.8 µM (active). Further, the result in assay [12], in [13], in [14] and in assay [15] was inactive.
Take `COP(=O)(OC)OC(Br)C(Cl)(Cl)Br` (stereo unspecified): the concentration at half-maximal activity (AC50) with AR (gene 367) is 69.5 µM (active).
On to `CC(COc1ccc(Oc2ccccc2)cc1)Oc1ccccn1` (stereo unspecified), for which the AC50 in the assay with AR (gene 367) is 66.3 µM (active).
Turning to `C=C(C)[C@H]1Cc2c(ccc3c2O[C@@H]2COc4cc(OC)c(OC)cc4[C@@H]2C3=O)O1`, the AC50 with AR (gene 367) is 1.54 µM (active).
Consider `CNC(=O)ON=C(SC)C(=O)N(C)C`, for which the result with AR (gene 367) was inactive.
